ATXN viability = reduces viability in counter-screen for ATXN expression inhibitors; S2 cells (HEK-293 line with an ATXN2-luciferase reporter) viability, CellTiter-Fluor protease fluorescence, 24 h; Potency, µM (titrated, usually from 56.7 µM), usual class: cytotoxic; 0.49% of 400,000 active; AID 651635; note: nearly all actives have a fitted effect of over 40% in size
HepG2 tox = HepG2 cytotoxicity, counter-screen for TGF-b inhibitors; HepG2 CAGA-GFP viability, ATP luminescence, 18 h; Potency, µM (doses to about 46.1 µM), usual class: cytotoxic; 0.76% of 410,000 active
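HepG2 CAGA-GFP cells (1000/well, DMEM with 1% FBS) received compound, then TGF-beta at 500 pg/mL final, and were incubated 18 hours at 37 degrees C. Viability was read by CellTiter-Glo luminescence. Media-only wells were set as complete cell-killing and DMSO as no toxicity.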
RORgamma inh = ROR gamma (mouse) transcription inhibition | AID 2551 | Potency, µM (doses to about 53.6 µM), most hits filed as inhibitors | 5.4% of 310,000 active | Drosophila S2 Gal4-RORgamma UAS-luciferase reporter, 20 h; note: nearly all actives have a fitted effect of over 60% in size
Target sequence (P51450 whole entry, looked up, the tested form may be a part): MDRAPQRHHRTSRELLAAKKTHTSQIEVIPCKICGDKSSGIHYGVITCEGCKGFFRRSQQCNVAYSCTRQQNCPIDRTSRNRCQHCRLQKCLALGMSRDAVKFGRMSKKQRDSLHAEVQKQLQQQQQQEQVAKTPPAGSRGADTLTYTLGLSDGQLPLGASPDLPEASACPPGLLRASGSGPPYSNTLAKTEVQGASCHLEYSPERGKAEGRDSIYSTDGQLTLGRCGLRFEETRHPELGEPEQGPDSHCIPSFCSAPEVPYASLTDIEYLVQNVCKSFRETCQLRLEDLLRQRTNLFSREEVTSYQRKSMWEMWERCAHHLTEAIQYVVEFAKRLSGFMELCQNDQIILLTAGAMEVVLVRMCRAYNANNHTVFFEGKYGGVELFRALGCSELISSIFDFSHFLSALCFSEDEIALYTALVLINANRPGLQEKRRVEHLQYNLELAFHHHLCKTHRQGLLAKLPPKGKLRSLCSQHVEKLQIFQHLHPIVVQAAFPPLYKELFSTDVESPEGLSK
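Using a luciferase readout, inhibitors were identified by reduced reporter activity in Drosophila cells coexpressing a copper-inducible Gal4–ROR gamma fusion and UAS-driven Photinus luciferase, incubated 20 hr after 700 uM copper sulfate.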
TGFb SMAD3 inh = blocks TGF-b signaling | AID 588855 | 1.2% of 410,000 active | Potency, µM (highest dose often 46.1 µM), most hits filed as inhibitors | HepG2 CAGA-GFP TGF-b/SMAD3 reporter, GFP fluorescence, 18 h; TGF-beta stimulated, 500 pg/mL final; note: nearly all actives have a fitted effect of over 65% in size
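TGF-beta reporter screen: HEPG2 CAGA-GFP, 1% FBS, 500 pg/mL TGF-beta final, 18 h; per-cell GFP summed per well; curves fitted and categorized by class.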
ATXN2 expr inh = ATXN2 expression inhibition. Potency, µM (top dose mostly 57 µM), actives largely listed as inhibitors. HEK-293 ATXN2-luciferase reporter, luminescence, 24 h. 0.72% of 360,000 active; note: nearly all actives have a fitted effect of over 55% in size
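qHTS (up to 57 uM final) was run with 24 h compound exposure of reporter cells at 37 °C. Each well was multiplexed: SteadyGlo luminescence measured ATXN2-luciferase expression after a fluorogenic Gly-Phe-AFC viability readout (25 uM final).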
Gal4-VP16 FLuc = counter-screen for ROR gamma inhibitors: Gal4-VP16 reporter; Potency, µM (doses to about 53.6 µM), actives largely listed as inhibitors; 3.5% of 310,000 active; Drosophila S2 Gal4-VP16 UAS-luciferase, luminescence, 20 h; AID 2546;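 note: Gal4-VP16 expression switched on by copper sulfate through the metallothionein promoter; nearly all actives have a fitted effect of over 50% in size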
Of the large screens only hits and unclear results are named; the others gave an inactive call; ! = not active in a repeat. Hits are enriched below; roughly 6.1% of the tested compounds scored in any of these assays. Calls come from the whole dose curve; as a rule, active = well fitted curve in the direction sought with a large enough effect; inconclusive = small, poorly fitted or top-dose-only effect, or another doubt; inactive = no such curve, though single readings can be large; an effect the other way counts as inactive or inconclusive.

COc1cccc(NC(=O)NCCCSC2CCCCC2)c1	none
CC1CCC(NC(=O)c2ccc(CSc3nc4ccncc4n3Cc3ccc(F)cc3)cc2)CC1 (stereo not given)	ATXN viability inconclusive, TGFb SMAD3 inh 3.55µM, ATXN2 expr inh inconclusive (no result: RORgamma inh, Gal4-VP16 FLuc)
O=C(Cn1ncc2ccsc2c1=O)N1CCN(c2ccccc2F)CC1	none (no result: RORgamma inh, Gal4-VP16 FLuc)
Cc1ccc(C(=O)NC(=S)Nc2cccc(NC(=O)c3ccccc3)c2)cc1[N+](=O)[O-]	RORgamma inh 2.51µM, TGFb SMAD3 inh inconclusive, Gal4-VP16 FLuc 3.55µM
CC(C)(C)c1ccc(C(=O)Nc2ccc(C(=O)N3CCOCC3)cc2)cc1	none
CC1Cc2ccccc2N1C(=O)CSc1nnc(-c2cccc(Cl)c2)o1 (stereo not given)	none (no result: RORgamma inh, Gal4-VP16 FLuc)
COc1ccc(O)c(/C=N/NC(=S)NCCc2ccccc2)c1	ATXN viability inconclusive, RORgamma inh 3.2µM, TGFb SMAD3 inh inconclusive, ATXN2 expr inh inconclusive, Gal4-VP16 FLuc 7.1µM
Cc1ccn(CCC(=O)N2CCOc3ccc(C(O)C4CCCCC4)cc3C2)n1 (stereo not given)	none (no result: HepG2 tox, RORgamma inh, TGFb SMAD3 inh, ATXN2 expr inh, Gal4-VP16 FLuc)
Cc1sc(N/N=C/c2ccco2)nc1-c1ccccc1	RORgamma inh 11.2µM, TGFb SMAD3 inh inconclusive, Gal4-VP16 FLuc inconclusive (no result: ATXN2 expr inh)
Cc1sc(NC(=O)C2=COCCO2)nc1-c1ccc(F)cc1	none (no result: RORgamma inh, Gal4-VP16 FLuc)
Cc1ccc(NC(=O)CSc2nnc(-c3ccc([N+](=O)[O-])cc3)o2)c(C)c1	none (no result: RORgamma inh, Gal4-VP16 FLuc)
CCC1S/C(=N/N=C/c2ccco2)N(Cc2ccccc2C)C1=O (stereo not given)	none
Cc1ccc(C2/C(=C(/O)c3cnn(-c4ccccc4)c3C)C(=O)C(=O)N2CCCN2CCOCC2)o1 (stereo not given)	none (no result: ATXN viability, HepG2 tox, TGFb SMAD3 inh, ATXN2 expr inh)
Cc1ccc(C)c(NC(=S)NNc2ccc(F)cc2F)c1	RORgamma inh inconclusive, Gal4-VP16 FLuc 3.2µM
S=Cc1ccc(/C=C/c2ccnc3ccccc23)cc1	none (no result: ATXN viability, RORgamma inh, ATXN2 expr inh, Gal4-VP16 FLuc)
COC(=O)c1cccc(NC2CC(=O)N(c3ccc(OC)c(OC)c3)C2=O)c1 (stereo not given)	HepG2 tox 5.01µM
CCn1c2ccccc2c2cc([N+](=O)[O-])ccc21	none
CC(=O)c1sc(NC(=O)C2COc3ccccc3O2)nc1C (stereo not given)	RORgamma inh 7.1µM, ATXN2 expr inh inconclusive, Gal4-VP16 FLuc 10µM
Oc1ccc(/C=N/Nc2ncc(Br)cn2)c(O)c1	RORgamma inh inconclusive, ATXN2 expr inh inconclusive, Gal4-VP16 FLuc inconclusive
Cc1nn2c(NCc3ccccn3)cc(C(C)(C)C)nc2c1-c1ccccc1	ATXN viability inconclusive, RORgamma inh 0.25µM, TGFb SMAD3 inh inconclusive, Gal4-VP16 FLuc 2.2µM
COc1ccccc1-c1ccc2ncnc(NCCNC(C)=O)c2c1	none (no result: ATXN viability, HepG2 tox, TGFb SMAD3 inh, ATXN2 expr inh)
CN1N=C(N)c2cn([C@@H]3O[C@H](COP(=O)(O)O)[C@@H](O)[C@@H]3O)c3ncnc1c23	none (no result: ATXN viability, HepG2 tox, RORgamma inh, TGFb SMAD3 inh, Gal4-VP16 FLuc)
CCCCn1c(-c2csc3c2CCC(C)C3)n[nH]c1=S (stereo not given)	RORgamma inh 0.79µM, TGFb SMAD3 inh inconclusive, Gal4-VP16 FLuc 2.5µM
O=C(O)/C=C/c1cnn(-c2ccccc2)c1	RORgamma inh 7.9µM, ATXN2 expr inh inconclusive, Gal4-VP16 FLuc 14µM
COc1cc(N(C)C)c(OC)cc1C=O	none (no result: ATXN viability, RORgamma inh, ATXN2 expr inh, Gal4-VP16 FLuc)
CCn1nc(C)c2c(-c3ccccc3)cc(=O)n(C(C)C(=O)NCc3ccccc3OC)c21 (stereo not given)	ATXN viability inconclusive, TGFb SMAD3 inh 20µM, ATXN2 expr inh inconclusive (no result: RORgamma inh, Gal4-VP16 FLuc)
COC(=O)c1ccc(C(=O)NC(=S)Nc2nc3c(s2)CCCC3)cc1	RORgamma inh 2.24µM, TGFb SMAD3 inh inconclusive, Gal4-VP16 FLuc 7.08µM
COc1ccccc1OCCn1c(=O)n(C)c2ccccc21	none
O=C(CSc1nnc(-c2ccccc2Br)o1)Nc1nncs1	HepG2 tox 16µM, RORgamma inh inconclusive, Gal4-VP16 FLuc inconclusive
CCc1cc(OCCCSc2nc(C)cc(=O)[nH]2)ccc1Cl	RORgamma inh inconclusive, Gal4-VP16 FLuc 8.91µM
Nc1cccc2c1C(=O)N(C(=O)/C=C/c1ccc(F)cc1)C2=O	RORgamma inh 12.6µM, TGFb SMAD3 inh inconclusive, ATXN2 expr inh inconclusive (no result: ATXN viability)
CCCCOc1ccc(C)cc1CN(CCO)CCO	none
CSC1=C(C#N)C(c2ccccc2)C(C(C)=O)=C(C)N1 (stereo not given)	TGFb SMAD3 inh inconclusive (no result: ATXN2 expr inh)
